Measured values: the supplement of paper PMC10105736

How the values were obtained:
Assay in all cases: MAPPIT interaction score (arbitrary units); higher = stronger binary interaction signal, active = hit call of the paper;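 active = MAPPIT score above the 99th percentile of random reference set scores in the same batch; inactive = at or below it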
LTV1 = details: MAPPIT configuration: N-N; pair source set: screen_1
MAPk-Ak2 = details: MAPPIT configuration: N-N; pair source set: Curagen_high_conf
Lcp1 = details: MAPPIT configuration: N-N; pair source set: DPIM
MED8 = biological target: MED8
MED15 = details: MAPPIT configuration: N-N; pair source set: Finley_Y2H
Lac = details: pair source set: Lit-BM-16
Lmpt = details: MAPPIT configuration: N-N; pair source set: Curagen_low_conf
Pen = details: MAPPIT configuration: N-N; pair source set: Finley_Y2H
lwr = details: MAPPIT configuration: N-N; pair source set: screen_1
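Further: HEK293T cells with Epo stimulation, STAT-responsive firefly luciferase reporter, fold induction versus unstimulated cells divided by the larger fold induction of two negative controls lacking either bait or prey.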

B1: bys (protein)
chain: MGKPKKANVATIKNVNLEKQITEGRVAKNKNKDKVKLRAEESANIDARSSQKILAAAKLQQLELDEENFPSLVTVKKVNFSLNDGHVKEDEEVNETDLMADLDMDEDDVAAFERFQQPAQEGKRTLHLSKMIMQKIQEKEADIHTKISDEGSLKIEEIDPKVKEMYEGVRDVLKRYRSGKIPKAFKIIPKLRNWEQILFITEPHNWSAAAMFQGTRIFCSVLSQAMAQRFYNLVLLPRVRDDLCEYKKLNMHLYNALKRALFKPAAFMKGIILPLLEGGDCTLREAIIFGSVVARSSIPVLHSSACLLKICEMAYSGANSIFIRYFLDKRYALPYRVVDAAVFHFLRFENDKRELPVLWHQSLLTFAQRYKNDISSEQRDALLQLLKKKSHFKITPDVRRELQAASCRDVEMMETDNGLAGQPAKMYTDADVEYEG
B1 was tested, and the MAPPIT interaction score (LTV1) was 1.68 (inactive).

B2: p38b (protein)
chain: MSRKMAKFYKLDINRTEWEIPETYQNLQPVGQGAYGQVCKAVVRGTSTKVAIKKLARPFQSAVHAKRTYRELRLLKHMDHENVIGLLDVFHPGQPADSLDQFQQVYMVTHLMDADLNNIIRTQKLSDDHVQFLVYQILRGLKYIHSAGVIHRDLKPSNIAVNEDCELRILDFGLARPAESEMTGYVATRWYRAPEIMLNWMHYNQTADIWSVGCIMAELLTGRTLFPGTDHIHQLNLIMEVLGTPADEFMSRISSESARNYIRSLPVMPRRNFRDIFRGANPLAIDLLEKMLELDADKRITAEQALAHPYMEKYHDPTDEQTAALYDQSFEENELPVEKWREMVFSEVTAFKPTAAFAELLPKEQ
For B2, the MAPPIT interaction score (MAPk-Ak2) was 1.93 (inactive).

B3: B52 (protein)
chain: MVGSRVYVGGLPYGVRERDLERFFKGYGRTRDILIKNGYGFVEFEDYRDADDAVYELNGKELLGERVVVEPARGTARGSNRDRYDDRYGGRRGGGGGRYNEKNKNSRSSSRYGPPLRTEYRLIVENLSSRVSWQDLKDYMRQAGEVTYADAHKQRRNEGVVEFASLSDMKTAIEKLDDTELNGRRIHLVEDRRGGRSGGGGGSGRGRSRSSSSRSRSRSRRRSRSRRSSHSRSKSRSRSKSRGGRSKSKSPVKSRSRSRSRSNKSRDVSKSKSKSHSRTRSRSPKRERDSRSRSRSVSKRESRSRSRSKSIHRDSRSRPPTVSFKSSFYKFTTMPFFCSDRSASAENKSRSRSRSRSASPKNGNASPDRNNESMDD
For B3, the MAPPIT interaction score (Lcp1) was -0.142 (inactive).

B4: Trmt112 (protein)
chain: MKLSTYNFLTSVAIKGVKVGFPLKLTINKKEVVESEFNPTFVERILPKLDWSAVYGAAQVAELTEDIPAVQPENIVENELLLQKLHHLLFEIDVLEGQLECPETGRVFPISDGIPNMLLNEDEV
B4 was tested, and the MAPPIT interaction score (MED8; MAPPIT configuration: N-C, pair source set: screen_4) was 0.923 (inactive) and the MAPPIT interaction score (MED8; MAPPIT configuration: N-N, pair source set: Finley_Y2H) was 1.99 (inactive).

B5: grp (protein)
chain: MAATLTEAGTGPAATREFVEGWTLAQTLGEGAYGEVKLLINRQTGEAVAMKMVDLKKHPDAANSVRKEVCIQKMLQDKHILRFFGKRSQGSVEYIFLEYAAGGELFDRIEPDVGMPQHEAQRYFTQLLSGLNYLHQRGIAHRDLKPENLLLDEHDNVKISDFGMATMFRCKGKERLLDKRCGTLPYVAPEVLQKAYHAQPADLWSCGVILVTMLAGELPWDQPSTNCTEFTNWRDNDHWQLQTPWSKLDTLAISLLRKLLATSPGTRLTLEKTLDHKWCNMQFADNERSYDLVDSAAALEICSPKAKRQRLQSSAHLSNGLDDSISRNYCSQPMPTMRSDDDFNVRLGSGRSKEDGGDRQTLAQEARLSYSFSQPALLDDLLLATQMNQTQNASQNYFQRLVRRMTRFFVTTRWDDTIKRLVGTIERLGGYTCKFGDDGVVTVSTVDRNKLRLVFKAHIIEMDGKILVDCRLSKGCGLEFKRRFIKIKNALEDIVLKGPTTWPIAIATNSVP
In the case of B5, the MAPPIT interaction score (MED15) is reported as 2.02 (inactive).

B6: Lac (protein)
chain: MWRPSISNCVWSTLLLAIFVQQTLAQRTPTISYITQEQIKDIGGTVEFDCSVQYAKEYNVLFLKTDSDPVFLSTGSTLVIKDSRFSLRYDPNSSTYKLQIKDIQETDAGTYTCQVVISTVHKVSAEVKLSVRRPPVISDNSTQSVVASEGSEVQMECYASGYPTPTITWRRENNAILPTDSATYVGNTLRIKSVKKEDRGTYYCVADNGVSKGDRRNINVEVEFAPVITVPRPRLGQALQYDMDLECHIEAYPPPAIVWTKDDIQLANNQHYSISHFATADEYTDSTLRVITVEKRQYGDYVCKATNRFGEAEARVNLFETIIPVCPPACGQAYIAGAEDVSATSFALVGILAALLFAR
B6 was tested, and the MAPPIT interaction score (Lac; MAPPIT configuration: N-C) was -0.593 (inactive) and the MAPPIT interaction score (Lac; MAPPIT configuration: N-N) was -0.017 (inactive).

B7: prod (protein)
chain: MEKVEAVTVSNVDPYRRILNKVVSQLLLDKGAGQASNHSLETLTQMLQALIWEIGNSAHNYCELSGRTMPTVGDVSLALINMGISISNLDPYMRKETHVPIPLPPQQTQQRPLSLLQAGIKAPHPHYVPSYFPPMPDPHAYIRTPTHKQPVTEYEAIREKAACQKRDIEKALTKFLCKTTETNNLFPTEDNMFPLIACKPAFPPYAAALNPTDQVFDFEELEYHYLVANRTEDEPSKDDGEEGDSENEEMDGDKSKEEKPELDIKPNSNTNKAILENPNIDNPYLRAATLPKRSKNCPTPGTMPSRSLATTAPTIRTPSTLEITKTNL
With B7 the MAPPIT interaction score (Lmpt) was 2.19 (inactive), the MAPPIT interaction score (Pen) was 0.326 (inactive) and the MAPPIT interaction score (lwr) was -0.147 (inactive).
